The whole screen tested about 5,500 compounds, of which about 2,000 (36%) were called active. About 18% were inconclusive and are not listed. Cut-off read from the data, not from the text of the source: active = normalized growth mostly below about 0.91 (no sharp cut-off); inconclusive = no clear call, values can overlap the other calls; inactive = mostly above about 0.92. This is one part of the list.
Assay: chemical genetic growth profiling, strain panel (AID 1159580);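 note: tested at 20 µM; growth read once vehicle control cultures reached saturation at 30 °C; 1 = growth at the plate median or of vehicle wells; lower values mean less growth of the strain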
Conditions: growth OD

Measured: normalized growth

CCC(=O)O[C@H]1[C@H](O[C@@H]2[C@@H](C)[C@H](O[C@H]3C[C@@](C)(OC)[C@@H](O)[C@H](C)O3)[C@@H](C)C(=O)O[C@H](CC)[C@@](C)(O)[C@H](O)[C@@H](C)C(=O)[C@H](C)C[C@@]2(C)O)O[C@H](C)C[C@@H]1N(C)C
inactive: S. cerevisiae deletion strains, locus YJR066W, strain TOR1, active compounds read low 0.852 | S. cerevisiae deletion strains, locus YKL009W, strain mrt4, active compounds read low 0.932 | S. cerevisiae deletion strains, locus YKL068W, active compounds read low 1.04 | S. cerevisiae deletion strains, locus YKL085W, strain MDH1 (second series), active compounds read low 1 | S. cerevisiae deletion strains, locus YKL085W, strain MDH1, active compounds read low 1 | S. cerevisiae deletion strains, locus YKL160W, strain elf1, active compounds read low 0.924 | S. cerevisiae deletion strains, locus YKL190W, strain CNB1, active compounds read low 1.01 | S. cerevisiae deletion strains, locus YKR026C, strain gcn3, active compounds read low 1.03 | S. cerevisiae deletion strains, locus YKR091W, strain srl3, active compounds read low 1.02 | S. cerevisiae deletion strains, locus YLL026W, active compounds read low 0.942 | S. cerevisiae deletion strains, locus YLL041C, strain sdh2, active compounds read low 1 | S. cerevisiae deletion strains, locus YLR039C, strain RIC1, active compounds read low 0.865 | S. cerevisiae deletion strains, locus YLR058C, strain SHM2, active compounds read low 0.968 | S. cerevisiae deletion strains, locus YLR102C, strain apc9, active compounds read low 1.01 | S. cerevisiae deletion strains, locus YLR113W, strain HOG1, active compounds read low 1.02 | S. cerevisiae deletion strains, locus YLR262C, strain YPT6 (second series), active compounds read low 1.03 | S. cerevisiae deletion strains, locus YLR262C, strain YPT6, active compounds read low 0.882 | S. cerevisiae deletion strains, locus YLR268W, strain sec22, active compounds read low 0.988 | S. cerevisiae deletion strains, locus YLR330W, strain CHS5, active compounds read low 0.937 | S. cerevisiae deletion strains, locus YLR342W, strain FKS1 (second series), active compounds read low 1.05 | S. cerevisiae deletion strains, locus YLR342W, strain FKS1, active compounds read low 1.05 | S. cerevisiae deletion strains, locus YLR370C, strain arc18, active compounds read low 1 | S. cerevisiae deletion strains, locus YLR371W, strain rom2, active compounds read low 0.935 | S. cerevisiae deletion strains, locus YLR384C, strain iki3, active compounds read low 1.02 | S. cerevisiae deletion strains, locus YML016C, strain PPZ1, active compounds read low 1 | S. cerevisiae deletion strains, locus YML032C, strain rad52, active compounds read low 0.946 | S. cerevisiae deletion strains, locus YML124C, strain tub3, active compounds read low 1.02 | S. cerevisiae deletion strains, locus YMR058W, strain fet3, active compounds read low 0.961 | S. cerevisiae deletion strains, locus YMR078C, strain ctf18, active compounds read low 0.988 | S. cerevisiae deletion strains, locus YMR129W, active compounds read low 1 | S. cerevisiae deletion strains, locus YMR223W, strain ubp8, active compounds read low 0.982 | S. cerevisiae deletion strains, locus YMR231W, strain pep5, active compounds read low 0.984 | S. cerevisiae deletion strains, locus YMR263W, strain SAP30, active compounds read low 0.943 | S. cerevisiae deletion strains, locus YNL067W, strain RPL9B, active compounds read low 0.948 | S. cerevisiae deletion strains, locus YNL128W, strain TEP1, active compounds read low 0.985 | S. cerevisiae deletion strains, locus YNL183C, strain NPR1, active compounds read low 0.857 | S. cerevisiae deletion strains, locus YNL209W, strain ssb2, active compounds read low 0.992 | S. cerevisiae deletion strains, locus YNL250W, strain rad50, active compounds read low 1.03 | S. cerevisiae deletion strains, locus YNL271C, strain bni1, active compounds read low 1.01 | S. cerevisiae deletion strains, locus YNL298W, strain CLA4, active compounds read low 0.952 | S. cerevisiae deletion strains, locus YNL322C, strain KRE1 (second series), active compounds read low 0.943 | S. cerevisiae deletion strains, locus YNR049C, strain mso1, active compounds read low 1.01 | S. cerevisiae deletion strains, locus YNR052C, strain pop2, active compounds read low 1 | S. cerevisiae deletion strains, locus YOL006C, strain TOP1, active compounds read low 0.689 | S. cerevisiae deletion strains, locus YOL012C, strain htz1 0.653 | S. cerevisiae deletion strains, locus YOL147C, strain pex11, active compounds read low 0.977 | S. cerevisiae deletion strains, locus YOR061W, strain CKA2, active compounds read low 1.01 | S. cerevisiae deletion strains, locus YOR069W, strain VPS5, active compounds read low 1 | S. cerevisiae deletion strains, locus YOR070C, strain gyp1, active compounds read low 0.93 | S. cerevisiae deletion strains, locus YOR080W, strain dia2, active compounds read low 0.977 | S. cerevisiae deletion strains, locus YOR136W, strain idh2, active compounds read low 0.978 | S. cerevisiae deletion strains, locus YOR144C, strain elg1, active compounds read low 1.01 | S. cerevisiae deletion strains, locus YOR184W, strain ser1, active compounds read low 0.936 | S. cerevisiae deletion strains, locus YOR231W, strain MKK1, active compounds read low 0.879 | S. cerevisiae deletion strains, locus YOR265W, strain rbl2, active compounds read low 0.982 | S. cerevisiae deletion strains, locus YOR316C, strain cot1, active compounds read low 1.01 | S. cerevisiae deletion strains, locus YPL051W, strain arl3, active compounds read low 0.921 | S. cerevisiae deletion strains, locus YPL055C, strain LGE1, active compounds read low 0.894 | S. cerevisiae deletion strains, locus YPL106C, strain sse1, active compounds read low 1.06 | S. cerevisiae deletion strains, locus YPL256C, strain CLN2, active compounds read low 0.953 | S. cerevisiae deletion strains, locus YPR119W, strain clb2, active compounds read low 1.02 | S. cerevisiae deletion strains, locus YPR141C, strain kar3, active compounds read low 1.06 | S. cerevisiae deletion strains, locus YPR167C, strain met16, active compounds read low 0.994 | S. cerevisiae deletion strains, strain wtn01, active compounds read low 0.968 | S. cerevisiae strains, strain wild type, active compounds read low 0.974
active: S. cerevisiae deletion strains, locus YKR001C, strain vps1, active compounds read low 0.648 | S. cerevisiae deletion strains, locus YLL001W, strain dnm1, active compounds read low 0.87 | S. cerevisiae deletion strains, locus YLR027C, strain aat2, active compounds read low 0.893 | S. cerevisiae deletion strains, locus YLR221C, strain rsa3, active compounds read low 0.796 | S. cerevisiae deletion strains, locus YLR258W, strain gsy2, active compounds read low 0.902 | S. cerevisiae deletion strains, locus YLR320W, strain mms22, active compounds read low 0.596 | S. cerevisiae deletion strains, locus YLR357W, strain rsc2, active compounds read low 0.759 | S. cerevisiae deletion strains, locus YLR418C, strain cdc73, active compounds read low 0.615 | S. cerevisiae deletion strains, locus YML120C, strain ndi1, active compounds read low 0.905 | S. cerevisiae deletion strains, locus YMR125W, strain sto1, active compounds read low 0.765 | S. cerevisiae deletion strains, locus YMR205C, strain PFK2, active compounds read low 0.8 | S. cerevisiae deletion strains, locus YMR307W, strain GAS1, active compounds read low 0.463 | S. cerevisiae deletion strains, locus YNL071W, strain lat1, active compounds read low 0.309 | S. cerevisiae deletion strains, locus YNL233W, strain BNI4, active compounds read low 0.853 | S. cerevisiae deletion strains, locus YNL248C, strain rpa49, active compounds read low 0.776 | S. cerevisiae deletion strains, locus YNL307C, strain MCK1, active compounds read low 0.4 | S. cerevisiae deletion strains, locus YOR001W, strain rrp6, active compounds read low 0.861 | S. cerevisiae deletion strains, locus YOR083W, strain WHI5, active compounds read low 0.829 | S. cerevisiae deletion strains, locus YOR106W, strain vam3, active compounds read low 0.75 | S. cerevisiae deletion strains, locus YOR270C, strain vph1, active compounds read low 0.3 | S. cerevisiae deletion strains, locus YOR290C, strain snf2, active compounds read low 0.786 | S. cerevisiae deletion strains, locus YPL078C, strain atp4, active compounds read low 0.635 | S. cerevisiae deletion strains, locus YPL240C, strain hsp82, active compounds read low 0.904 | S. cerevisiae deletion strains, locus YPR163C, strain tif3, active compounds read low 0.829
